According to PubChem BioAssay AID540267 (National Center for Advancing Translational Sciences (NCATS), 2011):
Among all 340,000 compounds or so, about 530 (0.16%) were called active. Roughly 2% stayed inconclusive and do not appear here. This is one part of a sample in which actives are shown more often than they occur. Unmarked numbers belong to inactive results. Rule as the data show it: active = activity change below about -80%; inconclusive = between about -30% and that limit; inactive = weaker than that.

Experiment: Small Molecules that selectively kill Giardia lamblia: qHTS;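 also: parasites exposed to compound for two days anaerobically before the ATP read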
Conditions: Giardia lamblia trophozoite viability; at 7.66 µM; hits give low values
How it was run: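 Killing of trophozoites was scored by loss of ATP luminescence after a 48 hrs anaerobic exposure to compounds at 37 deg C, using 100 cells per well.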
% is scaled to controls: 0 for no effect and ±100 for the full control effect.

With `CNN/C(N=Cc1ccc([N+](=O)[O-])s1)=N\S(=O)(=O)c1cc(C)c(Cl)cc1SCc1ccccc1` the activity change was -85.8% (active).
For `O=C(Cc1c(F)cccc1Cl)Nc1ncc([N+](=O)[O-])s1`, the activity change was -90.9% (active).
With `O=C(Nc1ncc([N+](=O)[O-])s1)C1COc2ccccc2O1` (stereo not given) the activity change was -95.9% (active).
In the case of `O=C(CCc1ccccc1)Nc1ncc([N+](=O)[O-])s1`, the activity change is reported as -95.3% (active).
With `CC(Nc1nc(N2CCN(CCO)CC2)nc2ccccc12)c1ccccc1` (stereo not given) the activity change was -93.8% (active).
In the case of `O=C(Nc1ccc(Br)cn1)c1ccc([N+](=O)[O-])o1`, the activity change is reported as -87.6% (active).
In the case of `Cc1cccc(NC(=O)c2ccc([N+](=O)[O-])o2)c1`, the activity change is reported as -85.9% (active).
For `O=c1c([N+](=O)[O-])cccn1Cc1ccc(F)cc1Cl`, the activity change was -94.3% (active).
For `O=[N+]([O-])c1ncc(Br)cc1Nc1ccccc1`, the activity change was -90.1% (active).
For `COC(=O)N/N=C/c1c[n+]([O-])c2ccccc2[n+]1[O-]`, the activity change was -80.1% (active).
In the case of `CC(=O)c1c(C)n([O-])c2ccccc2[n+]1=O`, the activity change is reported as -80.7% (active).

Point of comparison: `O=C(c1ccco1)N(Cc1cccs1)c1ccc(O)cc1`, activity change -7.42%. Against it:
- O=[N+]([O-])c1ccc(C=Nc2ccc(Cl)cc2Cl)s1 — higher, 12%
- OC[C@@H]1O[C@H](n2cnc3c(SCc4ccccc4)ncnc32)[C@H](O)[C@H]1O — higher, 7.24%
- COc1ccc(CCn2c3c(c(=O)[nH]c2=S)CN(C(C)C)CN3)cc1OC — higher, -2.67%
- CC(=O)c1cccc(NC(=O)C2COc3ccccc3O2)c1 (stereo not given) — higher, 3.94%
- CC(C)Cc1nnc(NC(=O)CCc2ccccc2)s1 — higher, -6.99%
- COC(=O)CSc1nnc(NC(=O)CCc2ccccc2)s1 — lower, -28.2%
- CN(c1ccccc1)S(=O)(=O)c1cccc(NC(=O)Cc2c(F)cccc2Cl)c1 — higher, 6.09%
- COc1ccc(S(=O)(=O)N2CCOCC2)cc1NC(=O)Cc1c(F)cccc1Cl — higher, 0.481%
- O=C(Nc1cc(S(=O)(=O)N2CCCCC2)ccc1Cl)C1COc2ccccc2O1 (stereo not given) — higher, 9.58%
- O=C(Nc1cccc(Cl)c1)c1cc(S(=O)(=O)N2CCCCC2)c[nH]1 — lower, -28.5%
- Cc1nn(C(C)CC(=O)O)c(C)c1C (stereo not given) — higher, 7.78%
- CCC1(C)Cc2c(sc3[nH]c(=S)n(Cc4ccccc4)c(=O)c23)CO1 (stereo not given) — lower, -14.6%
- COc1cc2c(cc1OC)C(/C=C/c1ccco1)=NCC2 — higher, -3.82%
- CCOc1ccc(C(=O)NC(C(=O)NCc2ccccn2)C(C)C)cc1 (stereo not given) — higher, -4.15%
- OCCNc1ncnc2oc(-c3ccco3)c(-c3ccco3)c12 — higher, -2.77%
- COc1cc(OC)c2c(c1C(CCN1CCCCC1)c1ccc(N(C)C)cc1)OC(=O)CC2c1ccc(N(C)C)cc1 (stereo not given) — higher, 7.67%
- O=S(=O)(Nc1cccc2cccnc12)c1cccc2cccnc12 — lower, -17.9%
- CCOc1ccc(S(=O)(=O)N2CCN=C2Cc2ccccc2)cc1C — lower, -28.6%
- COc1ccc(CN2CCc3nc(Nc4ccccc4)ncc3C2)c(OC)c1OC — lower, -13.9%
- NS(=O)(=O)c1ccc(NC(=O)CSc2nnc3c(n2)[nH]c2ccccc23)cc1 — lower, -21.1%
- CCOCN(C(=O)Cn1c(C(C)O)nc2ccccc21)c1c(C)cccc1CC (stereo not given) — higher, 8%
- CN(CCC#N)c1ncnc2scc(-c3ccccc3)c12 — higher, -2.98%
- O=C1CC(c2ccccc2)CC2=C1C(c1ccco1)n1nc(C(F)(F)F)nc1N2 (stereo not given) — higher, 14.6%
- CC(Nc1nc(N2CCOCC2)nc2ccccc12)c1ccccc1 (stereo not given) — higher, 4.71%
- CC(Nc1nc(N2CCCC2)nc2ccccc12)c1ccccc1 (stereo not given) — higher, 3.32%
- O=C1C2C(c3ccccc3)CC=CC2C(c2ccoc2)N1Cc1ccccc1 (stereo not given) — lower, -9.66%
- O=C(Nc1ccc(Br)cn1)c1ccc([N+](=O)[O-])cc1Cl — lower, -28.4%
- CN1C(=O)c2ccc(C(=O)Nc3ccc(Br)cn3)cc2C1=O — higher, 6.68%
- O=C(Nc1cccc([N+](=O)[O-])c1)c1ccc2c(c1)OCO2 — higher, 7.08%
- O=C(Nc1cccc(O)c1)c1ccc(C(=O)c2ccccc2)o1 — lower, -8.06%
- c1ccc2c(C[n+]3csc4ccccc43)cccc2c1 — higher, 3.49%
- Cc1ccc(-c2ccc(=O)n(Cc3ccc(F)cc3Cl)n2)cc1 — higher, -0.457%
- N/C(=N/O)c1cccn1Cc1ccccc1[N+](=O)[O-] — higher, -2.12%
- Brc1nc2ncnc(NCc3ccco3)c2[nH]1 — higher, -4.89%
- O=[N+]([O-])c1ccccc1Nc1ccc(O)cc1 — higher, -6.38%
- O=[N+]([O-])c1cccc(/C=N/Nc2ncc(Br)cn2)c1 — higher, 23.3%
- NC(CSC1(c2ccccc2)c2ccccc2-c2ccccc21)C(=O)O (stereo not given) — higher, -0.132%
- Cc1ccc2oc(C(=O)N3CCN(C)C[C@@H]3C(C)C)c(C)c2c1 — higher, 11.8%
- CCCCCCC1(C)NC(c2ccc3c(c2)OCO3)=CC(c2ccccc2O)N1 (stereo not given) — lower, -22.5%
- CC1(C)c2[nH]c3ccccc3c2C[C@H]2C(=O)N(N)CC(=O)N21 — lower, -11.4%
- COC(=O)N/N=C/c1ccc(-c2ccc(Cl)c(Cl)c2)o1 — higher, -7.13%
- COC(=O)C(C)N=Cc1ccccc1 (stereo not given) — higher, -3.67%
- Cc1c(C=O)c2ccccc2n1CC(=O)O — higher, 21.1%
- CCOc1ccc(NC(=O)CSc2nnc3c(n2)[nH]c2ccc(S(=O)(=O)N4CCOCC4)cc23)cc1 — lower, -27.7%
- Cc1ccc(N2C(=O)C3C(c4ccccc4)(C2=O)C3(c2ccccc2)c2ccccc2)cc1 (stereo not given) — higher, 6.33%
- CCN(CC)/[N+]([O-])=N/Oc1cc(O/[N+]([O-])=N/N2CCCC2CO)c([N+](=O)[O-])cc1[N+](=O)[O-] (stereo not given) — higher, 9.52%
- CC1(C(=O)NCCc2c[nH]c3ccccc23)C=CC2(CCCCC2)N1C(=O)c1ccccc1 (stereo not given) — higher, 17.9%
- COc1cc(OC)c2c(C)cc(=O)oc2c1C(CCN1CCCCC1)c1ccc(N(C)C)cc1 (stereo not given) — higher, 8.97%
